Source: PubChem BioAssay (NCATS)
Inconclusive results are not listed. Values without a mark were called inactive. Calls follow the shape of the dose curve; as a rule, active = well fitted curve in the direction sought with a large enough effect in the main read-out, with a control signal flat (not every such curve was filed as active); inconclusive = small, poorly fitted or top-dose-only effect, or effect the other way, or a change in a side signal; inactive = no such curve, though single readings can be large or run the other way.

Test: qHTS Validation Assay to Find Inhibitors of Chronic Active B-Cell Receptor Signaling (AID 485345)
Conditions: ABC-DLBCL cells, chronic BCR signaling reporter, CBG luciferase; series mostly up to 46.1 µM; activity change: at the top concentration
Text: NIH Molecular Libraries Probe Production Network [MLPCN]
NIH Chemical Genomics Center [NCGC]
PI Name: Dr. R. Eric Davis
Diffuse large B-cell lymphoma (DLBCL) is the most common category of non-Hodgkin lymphoma, with ~20,000 new cases per year in the United States. DLBCL should be regarded as a collection of different neoplasms. Microarray gene expression analysis has defined two principal types of DLBCL, named for their similarity to normal B cell stages or activation states: a germinal center B-cell (GCB) type, and an activated B-cell (ABC) type. In ABC-DLBCL, a constitutive high-level activity of the NF-kappaB family of transcription factors has been observed (1) and NF-kappaB target genes are more highly expressed in ABC primary tumors than in GCB tumors. Functional studies have shown a constitutive high-level activity of the IkappaB (inhibitor of kappa-B) kinase (IKK) complex. […] Further analysis of DLBCL primary tumors for NF-kappaB target gene expression imply that although CARD11 is required for constitutive IKK activity in all ABC-DLBCL lines, mutations in CARD11 may be the root cause of IKK activation only in lines or tumors with such mutations. In other words, CARD11 mutations may explain NF-kappaB activation in only 10% of ABC-DLBCL cases. […] This process has been termed 'chronic active BCR signaling' (CABS).
The goal of this screen is to find small-molecule inhibitors of the CABS pathway found in ABC-DLBCL lines using a cell-based assay that measures IkappaBalpa stability, which has already been extensively validated in the OCI-Ly3 line (PubChem AID:445; REF: 4).
A cell-sensor assay for I-kappa-B-alpha stabilization has been developed. The assay uses green (CBG68) and red (CBR) emitting beetle luciferases [Chroma-GloTM developed by Promega Corp.] where the green luciferase is fused to IkappaBalpha and the red luciferase is present in its native state. Both luciferase genes are stably present in the TMD8 human ABC DLBCL cell line, but their expression is under the control of tetracycline-inducible promoters. Following the addition of doxycycline to induce expression of the luciferases, the green luminescence in control cultures rises only slowly because the CBG fusion partner IkappaBalpha is targeted by IKK activity for rapid degradation. In contrast, green luminescence rises rapidly in the presence of proteasome inhibitors or IKK inhibitors. The rise in red luminescence of CBR is not affected by proteasome or IKK inhibitors, and serves as normalization for cell number and nonspecific effects. Compounds were screened as a concentration-titration series that ranged from 46 uM to 3 nM.
NCGC Assay Protocol Summary:
Cells were seeded in 1536-well plates at 5000 cells/4uL in IMDM medium containing 0.5% FBS, w/o phenol red, 1% penicillin/streptomycin. Then, 23 nL of compounds or DMSO were delivered to each well using a pin tool. One uL 20ng/ml doxycycline was then dispensed into white solid 1536-well plates and the plates were incubated at 37C/5% C02 in a cell incubator for 4 hrs. Then 4 uL luminescent substrate mix (in-house prepared: 150 mM Tris-Cl, pH 7.6, 3 mM MgCl2, 1% Triton X-100, 5 mM DTT, 0.2 mM CoA, 0.15 mM ATP, 5 mM D-luciferin, final concentrations) was added to each well. The plate was incubated at r.t. for 10-15 min. The plates were measured on a ViewLux plate reader for green luminescence (540/20 nm filter) and red luminescence (618/8 nm filter). The green and red luminescent signals were corrected for red and green luminescence filter overlap using previously determined filter calibration constants (determined using the procedure outlined in the Promega Technical Manual; REF 4). The %Activity was determined from the ratio of corrected green/red luminescent values. MG132 were used as control. Green luminescent and ratio %Activity was determined by normalizing to the difference in signal between basal cells (0% Activity) and cells incubated with 10 uM of the proteasome inhibitor MG-132 (100% Activity). […]

SMILES	activity change
CC(N)(Cc1ccc(O)cc1)C(=O)O (stereo not given)	-3.78%
S=C(S)N1CCCC1	-21%
CC(=O)SC1CC2=CC(=O)CC[C@]2(C)C2CC[C@@]3(C)C(CC[C@@]34CCC(=O)O4)C12 (stereo not given in full)	-1.8%
O=C(O)C1=CCCNC1	1.67%
O=C(O)C1CN(CCCP(=O)(O)O)CCN1 (stereo not given)	-0.67%
O=c1[nH]ccc2c(O)cccc12	-10.1%
O[Si](CCCN1CCCCC1)(c1ccc(F)cc1)C1CCCCC1 (stereo not given)	-5.76%
CCN1C(=O)C=CC1=O	3.43%
[N-]=[N+]=Nc1ccc(C(=O)CSC[C@H](NC(=O)CC[C@H](N)C(=O)O)C(=O)NCC(=O)O)cc1	-20.8%
COc1ccc(CCN(C)CCc2ccc(OC)c(OC)c2)cc1OC	-6.19%
CC(C)NC[C@H](O)COc1ccc(CC(N)=O)cc1	-20.1%
CC1CCN=C(N)S1 (stereo not given)	-1.12%
Cc1cccc(C)c1OCC(N)C(C)C (stereo not given)	-4.62%
COc1ccc(-c2ccc(N)[n+](CCCC(=O)O)n2)cc1	-3.72%
O=C(O)[C@H]1NCCC[C@H]1C(=O)O	0.265%
OC[C@H]1NC[C@@H](O)[C@@H]1O	-8.87%
C[N+](C)(C)CC=O	-1.56%
O=C(O)CCC/C=C\C[C@@H]1[C@@H](/C=C/[C@H](O)C2Cc3ccccc3C2)[C@@H](F)C[C@@H]1O	-1.71%
OCC1NCC(O)C(O)C1O (stereo not given)	-6.09%
O=c1cc(-c2ccccc2)[nH]c2nc(Cl)ccc12	19.7%

SMILES	activity change
O=C(O)c1cccnc1C(=O)O	-11.9%
O=C(O)C1CCCNC1 (stereo not given)	1.44%
O=C(O)c1ccccc1Nc1ccccc1	8.47%
Nc1nc2[nH]c(=O)cnc2c(=O)[nH]1	-2.27%
CC(=O)N[C@@H](Cc1c[nH]c2ccccc12)C(=O)OCc1cc(C(F)(F)F)cc(C(F)(F)F)c1	-13.5%
NCCS(=O)O	-1.34%
COc1ccccc1N1CCN(CCCCNC(=O)c2ccc3ccccc3c2)CC1	-21.7%
O=C(O)C1CCNCC1	-3.91%
CCCn1c(=O)c2c(ncn2C)n(CCC)c1=O	-4.27%
NC[C@@H]1O[C@H](c2ccccc2)Cc2c1ccc(O)c2O	-11.5%
COc1ccccc1N1CCN(CCCNc2c(C)c(=O)n(C)c(=O)n2C)CC1	0.932%
C=C(C)C1CC=C(C(=O)O)CC1 (stereo not given)	-1.16%
CC[C@H](NC(=O)c1c(C)c(-c2ccccc2)nc2ccccc12)c1ccccc1	-3.97%
c1ccc(CN2CCC3(CCCc4ccccc43)CC2)cc1	-12.5%
COc1ccc(CCn2nnnc2C2(c3ccc(C)cc3)CC2)cc1	-16.7%
N=S(=O)(O)Cc1noc2ccccc12	-2.61%
CC(=O)NNC(=O)N1Cc2ccccc2Oc2ccc(Cl)cc21	-7.75%
NC1CONC1=O (stereo not given)	-3.96%
CN[C@H](CC(=O)O)C(=O)O	-11%
NC1CCN(O)C1=O (stereo not given)	1.14%
